# Results as given in the supplement of paper PMC13380429.
# Values without a mark were called inactive.
# System: Vero E6 infected with SARS-CoV-2
# Assay: inhibition of SARS-CoV-2 cytopathic effect; higher = more antiviral protection, active = above 15
# Details: 833.33 nM; 48 h
row,SMILES,inhibition of SARS-CoV-2 cytopathic effect
1,CCOC(=O)C(=O)Nc1cccc(OC)c1C(N)=O,2.83%
2,CN(C)C(=O)Oc1ccc[n+](C)c1 [mestinon],-2.1%
3,CC(C[N+](C)(C)C)OC(N)=O (centres undefined) [bethanechol],-5.89%
4,CC(=O)O[C@]1(C(C)=O)CC[C@H]2[C@@H]3C[C@H](C)C4=CC(=O)CC[C@]4(C)[C@H]3CC[C@@]21C [medroxyprogesterone-acetate],2.58%
5,CNC(=O)[C@@H](NC(=O)[C@H](CC(C)C)[C@H](O)C(=O)NO)C(C)(C)C [marimastat],-6.93%
6,O=S(=O)(F)Cc1ccccc1 [phenylmethylsulfonyl-fluoride],0.75%
7,Cc1ccc(S(=O)(=O)n2c(N)nc3ccccc32)cc1,-2.7%
8,CC(C)Oc1ccc(-c2nc(-c3cccc4c3CC[C@@H]4NCCO)no2)cc1C#N [ozanimod],0.63%
9,O=C(O)c1c(Sc2ccccc2)c2cc(Cl)ccc2n1Cc1ccc(Cl)cc1,3.75%
10,Cc1nc(Nc2ncc(C(=O)Nc3c(C)cccc3Cl)s2)cc(N2CCN(CCO)CC2)n1 [dasatinib],-12.6%
11,CCCN1CCN(c2ccc(C(=O)NC3(C(=O)NCC#N)CCCCC3)cc2)CC1 [balicatib],0.29%
12,CNC(C)(C)Cc1ccccc1 [mephentermine],-3.76%
13,C#C[C@]1(O)CC[C@H]2[C@@H]3CCC4=C(CCC(=O)C4)[C@H]3CC[C@@]21C [noretynodrel],-5.6%
14,CC(C)(C)C[C@@H]1N[C@@H](C(=O)N[C@H]2CC[C@H](O)CC2)[C@H](c2cccc(Cl)c2F)[C@]12C(=O)Nc1cc(Cl)ccc12,2.65%
15,NCCCC[C@H](NC(=O)[C@@H](Cc1cc(Br)c(O)c(Br)c1)NC(=O)N1CCC(N2Cc3ccccc3NC2=O)CC1)C(=O)N1CCN(c2ccncc2)CC1,-1.34%
16,CC(C)NC(=O)c1ccc(C#Cc2ccncc2)cn1,1.58%
17,O=C(Nc1ccc(N2CCC(C(=O)N3CCOCC3)CC2)cc1)c1cnc(Oc2ccccc2)nc1,1.19%
18,O=C(NN1C(=O)[C@@H]2[C@@H]3C=C[C@@H]([C@H]4C[C@@H]34)[C@@H]2C1=O)c1ccc(C(F)(F)F)cc1 [tecovirimat],0.04%
19,O=c1ccc2ccc(OCCCCN3CCN(c4cccc5sccc45)CC3)cc2[nH]1 [brexpiprazole],2.71%
20,Cc1ccc(-n2nc(C(C)(C)C)cc2NC(=O)Nc2ccc(OCCN3CCOCC3)c3ccccc23)cc1 [doramapimod],4.29%

row,SMILES,inhibition of SARS-CoV-2 cytopathic effect
1,NCCNCCNCCN [trientine],2.74%
2,CCC1(C)CC(=O)NC1=O (centres undefined) [ethosuximide],1.39%
3,O=C(O)CCCCC(CCSCc1ccccc1)SCc1ccccc1 (centres undefined),0.34%
4,NC1CCN(c2cccc(Cl)n2)CC1,-0.29%
5,COc1cc(C)[nH]c(=O)c1CNC(=O)c1c(C)n([C@H](C)C2CCOCC2)c2ccccc12,-4.34%
6,COc1cccc(Nc2c(C(N)=O)cnc3c(C)cc(S(=O)(=O)c4cccc(C(=O)N(C)C)c4)cc23)c1,3.01%
7,O=C(O)CNC(=O)c1c(O)c2ccccc2n(Cc2ccccc2)c1=O,-0.62%
8,C/C=C(/C(=C/C)c1ccc(O)cc1)c1ccc(O)cc1 [dienestrol],0.84%
9,COC(=O)C1=C(C)NC(C)=C(C(=O)OC)C1c1ccccc1[N+](=O)[O-] [nifedipine],3.23%
10,N=C(N)c1ccc(-c2ccc(-c3ccc(C(=N)N)cc3)o2)cc1 [furamidine],0.94%
11,Cc1cccc(C(=O)NCN2CCN(c3ccccc3C#N)CC2)c1,0.2%
12,CCCCCCN(CCCCCC)C(=O)Cc1c(-c2ccc(F)cc2)[nH]c2ccccc12,0.72%
13,N[C@H]1C(O)O[C@H](CO)[C@@H](O)[C@@H]1O (mixture of isomers) [glucosamine],0.81%
14,CC(C)Nc1nc2cc(Cl)c(Cl)cc2n1[C@H]1O[C@@H](CO)[C@H](O)[C@@H]1O [maribavir],-0.76%
15,CC[C@H]1[C@@H](O)[C@@H]2[C@H](CC[C@]3(C)[C@@H]([C@H](C)CCOS(=O)(=O)O)CC[C@@H]23)[C@@]2(C)CC[C@@H](O)C[C@@H]12,1.94%
16,CCCCCCCCCCCC(=O)N(CCO)CCO [lauric-diethanolamide],1.01%
17,CC(Oc1ccc(O)cc1)(P(=O)(O)O)P(=O)(O)O,-1.36%
18,NC(=O)C1=CN([C@@H]2O[C@H](COP(=O)(O)OP(=O)(O)OC[C@H]3O[C@@H](n4cnc5c(N)ncnc54)[C@H](O)[C@@H]3O)[C@@H](O)[C@H]2O)C=CC1 [coenzyme-I],1.03%
19,NC(=O)c1[nH]cnc1O,-1.72%
